Screens from PubChem.
eIF4E 4G PPI = inhibitors of eIF4E and eIF4G interaction in translation initiation. P63073+Q04637. TR-FRET eIF4E-eIF4GI(517-606) binding, 2 h. inhibition, % at 21.7 µM. AID 782. 0.37% of 220,000 active;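 active means inhibition above about 30%, limit read from the data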;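 further: 0% = full FRET control wells and 100% = background wells lacking eIF4GI fragment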
PABP1 MLLE inh = blocks PAM2 peptide binding to the PABP1 MLLE domain; GST-MLLE / FITC-PAM2 fluorescence polarization; inhibition, % at 20 µM; 0.36% of 360,000 active; AID 588489; in the data active means inhibition above about 35%, passing the limit was not always enough;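 further: plate controls were DMSO wells with GST-MLLE for no effect and wells lacking GST-MLLE protein for full effect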
eIF4H FP inh = inhibitors of RNA binding by human eIF4H; Q15056; eIF4H fluorescence polarization binding assay; inhibition, % at 35 µM; 0.94% of 290,000 active;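 further: calls also rest on retests at 20 µM and on dose response follow-up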
PABP polyA inh = PABP-poly(A) binding inhibition; P11940; PABP-poly(A) RNA binding, fluorescence polarization; calls only at 35 µM; 1% of 290,000 active; AID 2014;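 further: calls also rest on retests at 20 µM and on dose response follow-up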
PERK inhibitor = human PERK inhibition, primary cell-based screen. CHO PERK-DD fusion, SEAP luminescence translation reporter. 0.17% of 220,000 active. AID 1416. inhibition, % at 5.6 µM. Q9NZJ5;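 active means inhibition above the mean inhibition of all tested compounds plus 3 SD, set separately per screening campaign, cut at about 2.9% in these data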;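 further: PERK kinase domain activated by AP20187 dimerizer at 100 nM; 0% = DMSO with dimerizer and 100% = rapamycin at 8.4 µM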
Starred values were filed as active, the others as inactive; i = inactive; ? = inconclusive; / = no result shown; + = active, no number; ! = repeats disagree; [ ] = another dose, or the depositor's remark. Sampled rows, rich in hits. Any-hit rate of the full collection: about 1.6%. Unless noted, how the calls were made is not given here.

SMILES	eIF4E 4G PPI	PABP1 MLLE inh	eIF4H FP inh	PABP polyA inh	PERK inhibitor
CN(c1ccccc1)S(=O)(=O)c1cccc(C(=O)OCC(=O)NCCCN2CCCC2=O)c1	0	12	10	+	1
O=C1C(=O)N(C/C=C/c2ccccc2)c2ccccc21	/	7	-8	i	/
COc1ccccc1/C=C\C=N\n1c(-c2ccc(Cl)cc2Cl)n[nH]c1=S	-3	-81	14	i	0
CC(=O)Nc1cccc(-c2ccnc3c2CC(C(=O)NCc2ccc(N4CCN(C)CC4)cc2)O3)c1 (centres undefined)	/	-1	/	/	/
CN(C)S(=O)(=O)c1ccc(C(=O)OCC(=O)NCc2ccco2)cc1	8	-15	69*	?	0
CC(=O)c1c(N2CCN(c3cccc(Cl)c3)CC2)nc(=S)n(-c2ccccc2)c1C	5	7	84*	+	-1
CCNC(=S)NC(=NCc1cccnc1)Nc1nc(C)cc(C)n1	/	65*	16	i	/
CCC(CC)c1nnc(NC(=O)CS(=O)(=O)c2ccc(C)cc2)s1	/	27	-1	i	/
O=[N+]([O-])c1ccc(Cl)c(-c2ccc(/C=N/c3c(-c4ccco4)nc4ccccn34)o2)c1	14	2	?	+	0
COc1ccc(-c2nc3ncccc3o2)cc1NC(=O)c1ccco1	/	9	-4	i	/
Cc1ccc(C(C)C)c(OCc2nc(-c3nonc3N)no2)c1	53*	6	2	i	0
O=[N+]([O-])c1cc2c(cc1/C=N/n1c(-c3ccccn3)n[nH]c1=S)OCO2	3	-12	97	i	0
CCn1c(N)c(C(N)=O)sc1=S	-6	33	?	?	0
Cn1c2ccccc2c2cc(/C=N/NC(=O)c3cc(O)cc(O)c3)ccc21	/	8	95*	+	/
CCC(CC)Nc1ccc(C(CC(N)=O)NC(=O)Cc2cccc3ccccc23)cc1[N+](=O)[O-] (centres undefined)	/	-44	78	+	/
N#CCC(=O)Nc1ccc(C(=O)N2CCN(S(=O)(=O)c3ccc4ccccc4c3)CC2)cc1	/	-11	3	i	/
CCOC(=O)c1sc(=S)n(-c2ccc3c(c2)OCO3)c1N	24	40*	1	i	0
COc1ccc2nc3cccc(OC)c3nc2c1	4	34	60	i	0
CN(C)S(=O)(=O)Nc1ccccn1	55*	3	2	i	2
Cn1ccc(C(=O)Nc2cccnc2Cl)n1	/	-14	-1	i	/
CC(=O)c1c(COC(=O)c2cccnc2)nc2ccccc2[n+]1[O-]	20	-123	5	+	0
Cc1c(C(=O)N2CCCCC2)nn(-c2ccc(Cl)cc2)c(=O)c1C#N	43*	10	-11	i	2
Nc1ccccc1SC1CC(=O)N(Cc2ccccc2)C1=O (centres undefined)	-2	28	+	+	1
COc1cc(C(=O)NCC(=O)NCC(c2ccco2)N2CCCCC2)cc(OC)c1OC (centres undefined)	/	-7	/	/	/
Oc1c(C=Nc2cccc3cccnc23)sc2ccccc12	5	/	125*	+	1
SMILES	eIF4E 4G PPI	PABP1 MLLE inh	eIF4H FP inh	PABP polyA inh	PERK inhibitor
Cc1cc(NC(=O)CSc2nnc(NCc3ccccc3)s2)no1	94*	-38	-8	i	0
CCCCOC1CC(c2ccc(OCc3ccc(OC)cc3)c(OC)c2)N(C)O1 (centres undefined)	1	-1	-1	i	0
Cn1cc(/C=N\O)nc2c(=O)n(-c3ccccc3)c(=O)nc1-2	0	37*	99	i	-1
NC(=O)[C@@H]1CCCN1Cc1nc(Cc2ccccc2Cl)no1	-1	13	-2	i	0
CC(=O)c1sc(NCc2ccc(C)cc2)nc1C	/	-1	5	i	/
C=C(C)C(=O)Nc1cccc(C2=NOC3(C2)C[C@H](C(N)=O)N(C(=O)CC#N)C3)c1 (some centres undefined)	-1	/	89*	i	/
CCSCc1nnc(SCC(=O)Nc2nc3ccccc3s2)n1C	4	-113	3.0*	+	0
CCOC(=O)c1c2c3c(cccc3n(C)c1=O)C(=O)c1ccccc1-2	/	62*	-9	i	/
Cc1ccc(C(=O)O)cc1NC(=S)NC(=O)c1ccc(-c2ccc(Cl)cc2)o1	-15	51*	-5	i	2
CCCn1c(=O)c2sccc2n2c(CCCC(=O)NCc3ccco3)nnc12	/	-1	78*	+	/
Cc1ccc(SCC(=O)NCCN2C(=O)CSC2=O)cc1C	0	-10	-7	i	-1
CC(C)Sc1nc(C(F)(F)F)cc(=O)n1-c1ccccc1	1	2	-1	i	3.0*
Clc1ccc(N=c2ssnc2Cl)cc1	31*[fluorescence artefact?]	27	-9	i	0
COc1ccc(NC(=O)CCNS(=O)(=O)c2ccc3[nH]c(=O)oc3c2)cc1Cl	/	-30	8	i	/
CC1(C)Cc2c(c(-c3ccccc3)[nH]c(=O)c2C#N)CS1	4	21	3	i	1
Cc1ccc(S(=O)(=O)NNC(=O)c2cccnc2)cc1	-2	0	8	i	1
